Screening results: PubChem, ICCB-Longwood Screening Facility, Harvard Medical School
Ba CapD inh – CapD enzyme inhibition; purified CapD enzyme, fluorescence intensity read-out; hits give low values; z-score (no concentration beside the values); 0.23% of 140,000 active; AID 492967; in the data active means z-score mostly below about -2.9, no sharp cut-off; inactive means mostly above about -1.9
* marks the source's active call; other numbers are inactive results. Shown is part of a subset that was picked to be rich in hits.

SMILES | Ba CapD inh
Cc1ccc(OCCn2c(NC(=O)c3ccc(Cl)cc3)nc3ccccc32)cc1 | 0.17
O=C(O)CN1C(=O)/C(=C\c2cccc([N+](=O)[O-])c2O)SC1=S | -3
Cc1ccc(S(=O)(=O)c2nc(Nc3nccs3)sc2Cl)cc1 | -5.1*
Cc1ccc(C)c(NS(=O)(=O)c2ccc3c(c2)c(=O)n(C)c(=O)n3C)c1 | -0.17
O=C(O)CN1C(=O)/C(=C\c2cc([N+](=O)[O-])cc(Br)c2O)SC1=S | -7.9*
CN1C(=O)/C(=C/c2cccn2C(C)(C)C)C(=O)NC1=S | -4.5*
Cn1ncc2c1ncn1nc(-c3ccncc3)nc21 | 0.15
NC(=O)c1oc2ccccc2c1NC(=O)c1cccs1 | 0.76
CC(C)c1ccc(C2=CC(=O)C=CC2=O)cc1 | 5.7
CC1(C)CC(=O)/C(=N/Nc2ccccc2)CO1 | -4*
CC(=O)NC(CO)C(=O)c1ccc([N+](=O)[O-])cc1 (centres undefined) | 0.26
CSc1nc2c(=S)[nH]c(=S)[nH]c2s1 | -5.5*
COC(=O)c1ccc(NC2CCCCC2)c(N)c1 | 68
Cc1csc(N)c1-c1nc2ccccc2s1 | 2.9
O=Nc1[nH]c2ccc(Br)cc2c1O | -0.26
NN1CC(=O)N(c2ccc(Cl)cc2)CC1=O | 0.11
COc1ccc(C2C(C(=O)N3CCCC(C)C3)CCC(=O)N2c2cc(OC)c(OC)c(OC)c2)cc1 (centres undefined) | -0.3
Cc1nc(C#N)c(C#N)nc1C | 0.14
COC(=O)C1=C(C(=O)OC)SC(=C2C(=S)C(C)(C)N(C(=O)Cc3ccccc3)c3c(OC)cccc32)S1 | -0.14
O=C1NC(=O)N(c2ccccc2)C(=O)/C1=C/C=C/c1ccco1 | -1.1
COc1c(Cl)cc(Br)c(OC)c1C(N)=O | 0.17
CN(C)S(=O)(=O)C1CCS(=O)(=O)C1 (centres undefined) | 0.29
C=CCn1c(SCC(=O)Nc2ccc(OCC)cc2)nc2cc(C(=O)N3CCN(C)CC3)ccc2c1=O | -0.16
COc1ccc2c(c1)-c1c(ssc1=Nc1cccc3ccccc13)C(C)(C)N2 | -1.4
Cc1n[nH]c(C)c1CC(=O)NCCc1ccccc1 | -0.4
SMILES | Ba CapD inh
CCC(=O)N1C(C(=O)NCc2ccccc2F)CSC12CCN(C)CC2 (centres undefined) | 0.035
O=c1oc(-c2cccs2)ns1 | -8.9*
COc1cccc(C(=O)N/N=C/c2ccc(Oc3ccccc3)cc2)c1 | 0.21
Cc1ccc(N2C(=O)C(O)=CC2(O)c2ccccc2)cc1 (centres undefined) | -1.1
CC(C)=CCC/C(C)=N\n1cnnc1 | 0.095
O=C(O)C1Sc2[nH]c(=O)sc2C2c3ccc(O)cc3OC(=O)C12 (centres undefined) | -8.8*
O=c1nc(-c2ccc(Cl)cc2)nc(-c2ccc(Cl)cc2)[nH]1 | 0.025
N/C(=N\OC(=O)c1ccc2ncsc2c1)c1ccccc1 | 0.93
CCCNC(=O)c1c(C)cc(=O)oc1C | -1.6
O=S(=O)(Nc1nnc(C(F)(F)F)s1)c1cccc(C(F)(F)F)c1 | -0.04
COc1ccc(N=Cc2c(O)[nH]c(=S)[nH]c2=O)cc1 | 0.11
CN1C(=O)/C(=C/c2cn(CC(=O)N3CCCC3)c3ccccc23)C(=O)NC1=S | -0.42
Cc1cc(C(=O)O)ccc1-n1c(C)ccc1C | -0.4
Cc1cc(NC(=O)c2cc3c(s2)-c2c(C)cccc2OC3)no1 | 62
CC(=O)Nc1cccc2nc(C)sc12 | -0.095
N#Cc1ccc(COC(=O)c2ccccc2)cc1 | -0.27
O=C(Nc1ccc(N2S(=O)(=O)c3ccccc3S2(=O)=O)cc1)c1ccccc1F | -0.68
CC1=C(C(=O)Nc2nc3ccccc3s2)C(c2cccc(Br)c2)C2=C(CCCC2=O)N1 (centres undefined) | 26
CC(C)C(=O)O/N=C(\N)c1ccccc1 | 0.02
O=C(NCCCO)Nc1ccc2nc(-c3ccco3)c(-c3ccco3)nc2c1 | -7.3*
Cc1nc(N)c(C#N)c(-c2ccc(Br)s2)c1C | 3.8
N#CC1=C(N)Oc2cc(O)ccc2C1c1ccccc1 (centres undefined) | 0.16
COc1ccc(CCNC(=O)c2c[nH]c3ccc(S(=O)(=O)N4CCCCCC4)cc3c2=O)cc1OC | 0.73
COC(=O)c1cc(NC(=O)CSc2nc3[nH]ncc3c(=O)n2-c2cccc(C(F)(F)F)c2)cc(C(=O)OC)c1 | 0.34
O=C(O)CN1C(=O)/C(=C\c2cc([N+](=O)[O-])ccc2Cl)SC1=S | -1.5
SMILES | Ba CapD inh
CCOC(=O)c1[nH]c(C)cc1C | -0.65
O=C(c1cc(-c2ccco2)on1)N(C1CCCCC1)C1CCCCC1 | 9.6
CCOc1cc2c(cc1OCC)C1C(C(=O)N3CCCC3)c3ccccc3C(=O)N1CC2 (centres undefined) | 0.45
C/C(=C\C(=O)c1ccc(C)o1)Nc1ccc(Nc2ccccc2)cc1 | -2
Cc1ccccc1NCC(=O)N/N=C\c1ccccc1 | 0.36
CC[n+]1c(/C=C/Nc2ccccc2)sc2ccccc21 | -4.9*
N#Cc1ccccc1S(=O)(=O)NC1CCN(c2ccccc2)CC1 | -0.69
CN1C(=O)/C(=C\c2ccccc2)Sc2ccc(C(=O)NCc3cccs3)cc21 | -6.9*
